An excerpt weighted towards active compounds, which were near 3.5% of everything screened.
MITF primary = blocks human microphthalmia-associated transcription factor | AlphaScreen MITF homodimerization, bead proximity signal | O75030 | hit rate 0.91% among 650,000 | inhibition, % at 2.6 µM; in the data active = inhibition above about 50%
TEAD-YAP block = TEAD-YAP interaction inhibition; HEK-TIYL cells, TEAD-Gal4/YAP UAS-luciferase luminescence; inhibition, % at 9.12 µM; hit rate 1.4% among 640,000; in the data active = inhibition above about 32%
GPR151 ag = activates the human receptor GPR151; Q8TDV0; PathHunter beta-arrestin GPR151 cells, luminescence; activation, % at 11.2 µM; hit rate 1% among 650,000; AID 1508602; in the data active = activation above about 4.9%
FBW7 act = human FBW7 E3 ligase activation, primary screen. AID 1259310. hit rate 0.13% among 650,000. Q969H0. AlphaScreen FBW7–phospho-cyclin E peptide binding, activator screen. normalized activity (activation), % at 26.1 µM; in the data active = normalized activity above about 1.9%;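 note: purified mutant Fbw7 with reduced substrate affinity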
Target sequence (Q969H0 whole entry, looked up): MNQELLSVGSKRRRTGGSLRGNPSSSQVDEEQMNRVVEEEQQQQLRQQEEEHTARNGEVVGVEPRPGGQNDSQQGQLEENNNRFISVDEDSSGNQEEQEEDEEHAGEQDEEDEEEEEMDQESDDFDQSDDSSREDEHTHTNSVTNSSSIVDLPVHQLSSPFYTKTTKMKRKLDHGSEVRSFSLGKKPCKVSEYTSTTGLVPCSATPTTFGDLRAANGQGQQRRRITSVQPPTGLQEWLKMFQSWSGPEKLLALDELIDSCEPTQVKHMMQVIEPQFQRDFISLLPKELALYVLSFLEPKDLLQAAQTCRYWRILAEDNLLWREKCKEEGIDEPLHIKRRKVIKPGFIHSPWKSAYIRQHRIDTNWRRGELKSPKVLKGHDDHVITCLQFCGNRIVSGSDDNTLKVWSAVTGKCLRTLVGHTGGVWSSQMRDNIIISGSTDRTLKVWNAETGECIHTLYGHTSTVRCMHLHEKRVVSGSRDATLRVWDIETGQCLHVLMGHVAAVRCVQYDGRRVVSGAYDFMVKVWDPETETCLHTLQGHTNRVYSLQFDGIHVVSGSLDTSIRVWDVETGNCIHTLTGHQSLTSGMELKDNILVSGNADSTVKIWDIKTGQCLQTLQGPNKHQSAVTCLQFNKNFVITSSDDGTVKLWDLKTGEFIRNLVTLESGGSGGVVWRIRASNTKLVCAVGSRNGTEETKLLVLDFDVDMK
Hits are given with their value; i = inactive; ! = not active in a repeat.

SMILES | MITF primary | TEAD-YAP block | GPR151 ag | FBW7 act
CC(=O)NC(c1ccc2c(c1)OCO2)c1cc([N+](=O)[O-])c2cccnc2c1O (configuration not stated) | 68 | i | i | i
CCOC(=O)c1c2c(n(C)c1CN(C)C)C(=O)C(=O)c1ccc(Br)cc1-2 | i | 96 | i | i
CN1C(C(=O)c2ccccc2)=C(N)c2ccccc2S1(=O)=O | i | i | i | i
COc1cc2nc(-c3cccc(N)c3)nc(Nc3ccc(Oc4ccccc4)cc3)c2cc1OC | i | 36 | i | i
CCc1cccc(NS(=O)(=O)c2ccc3c4c2CC(=O)N4CC(C)S3)c1 (configuration not stated) | i | 36 | i | i
O=C1N=C(N2CCCC2)S/C1=C\C=C\c1ccccc1 | i | 78 | i | i
O=C(CC1S/C(=N/N=C2\CSC(=O)N2)NC1=O)Nc1ccc(Cl)cc1 (configuration not stated) | i | i | i | i
Cc1ccc(C(C)C)c(OCC(O)Cn2c(C)nc3ccccc32)c1 (configuration not stated) | i | 50 | i | i
COc1cccc(/C=C2\N=C(c3ccc(OC)cc3Cl)OC2=O)c1 | i | i | i | i
Cc1nc(N=Nc2cc(S(=O)(=O)O)c3cc([N+](=O)[O-])cc(S(=O)(=O)O)c3c2)c(COP(=O)(O)O)c(C=O)c1O | 77! | i | i | i
COc1cncc(-c2cncc(-c3ccccc3N(C)C)n2)c1 | i | 36 | i | i
CCOc1ccccc1NC(=O)/C=C/c1ccc(OC)cc1 | i | i | i | i
CCOc1ccc(C(=O)Nc2cccc(NC(=O)c3ccc(I)cc3)c2)cc1 | i | i | i | i
N#Cc1cc2cc3c(cc2nc1SCC(=O)NCC1CCCO1)OCCO3 (configuration not stated) | i | 55 | i | i
CCCc1nc2ccccc2n1C(=O)CCC(=O)O | i | i | i | i
COc1cccc(Cn2ccn(-c3cccc(Cl)c3)c(=O)c2=O)c1 | i | 52.7 | i | i
Cc1cccc(-n2ncc3c(NC4CCCCCC4)ncnc32)c1 | i | 47 | i | i
CC(Cc1ccco1)NC(=O)c1cc2ccccc2oc1=O (configuration not stated) | i | i | i | 3.0
Cc1ccc(S(=O)(=O)n2cnc3cc(C)c(C)cc32)cc1C | i | 39 | i | i
Cn1ncc(-c2ccnc(Nc3ccc(-n4cnc(N5CCOCC5)n4)cc3)c2)c1NC(=O)Cc1ccccc1 | i | 42 | i | i
Cc1cc(OCC(=O)Nc2c(C)nn(Cc3ccc(F)cc3)c2C)ccc1[N+](=O)[O-] | i | 54 | i | i
Nc1nnc(CC(=O)N/N=C\c2ccc(O)c(O)c2)s1 | 52 | i | i | i
Cc1ccc(-c2ncn(-c3ccc(Nc4nccc(-c5ccc(N)nc5)n4)cc3)n2)cn1 | i | 41 | i | 5.4
Cc1ccc(-c2n[nH]c(=S)n2/N=C\c2ccc(O)c(O)c2)cc1 | i | i | i | i
C=CCN1C(=O)/C(=C\c2ccc(-c3cccc(C(=O)O)c3)o2)C(=O)NC1=S | 63.6 | i | i | i
SMILES | MITF primary | TEAD-YAP block | GPR151 ag | FBW7 act
CCn1c(C)cc(C=C2C(=O)N(C)C(=O)N(C)C2=O)c1C | i | i | i | i
O=C(NC1CC1)c1ccc(-c2nc(NC3CCN(Cc4ccccc4)CC3)c3ncn(-c4ccsc4)c3n2)cc1 | i | i | i | i
CCC(CO)Nc1nccnc1-c1ccc(OC)cc1 (configuration not stated) | i | i | i | i
Cc1nc2nc(C(=O)O)[nH]n2c(=O)c1Cc1ccccc1 | i | i | i | i
CCc1ccc2oc(-c3ccc(C)c(N)c3)nc2c1 | i | 43.1 | i | i
O=S(=O)(Cc1ccc(Cl)cc1)N1CCN(Cc2ccccc2)CC1 | i | i | i | i
O=S(=O)(c1ccccc1)n1c(SCc2ccc(F)cc2)nc2ccccc21 | i | i | i | i
O=C(O)CNC(=O)CC1S/C(=N/N=C/c2ccccc2O)NC1=O (configuration not stated) | i | i | i | i
Cc1ccc(C2=Nn3c(nnc3-c3ccccc3)SC2)cc1 | i | 60 | i | i
CC(C)CN1C(=O)CCC1CCNCc1ccncc1 (configuration not stated) | i | i | i | i
O=C(/C=C/c1ccc([N+](=O)[O-])cc1)N1CCCc2ccccc21 | i | i | i | i
C=CCN1CCN(c2ccc3c(c2)OCO3)C1=O | i | i | i | i
CN(C)S(=O)(=O)c1ccc(C(=O)Nc2ccc(-c3nc4ccccc4[nH]3)cc2)cc1 | i | i | i | 5.0
N#Cc1sc(NC(=O)c2ccc(Br)cc2)nc1Cl | i | 46.7 | i | i
Oc1ccc(Cl)c(C(Nc2ccccn2)c2ccc3cccnc3c2O)c1 (configuration not stated) | i | 81 | i | i
c1ccc(-c2ccc(N3CCCCCC3)nn2)cc1 | i | 93 | i | i
O=C1C2=C(Nc3[nH]c(=O)[nH]c(=O)c3C2c2ccc(Cl)cc2)c2ccccc21 (configuration not stated) | i | 42 | i | i
C=CCN1CCN(C(c2ccccc2)c2nnnn2C2CCCC2)CC1 (configuration not stated) | i | i | i | 1.9
CS(=O)(=O)N(Cc1ccccc1Cl)c1ccc(C(=O)NCc2ccco2)cc1 | i | i | i | i
CCN(CC)c1cc(-c2ccc(F)cc2)nc(-c2ccccn2)n1 | 58 | 53 | i | i
Cc1nc2cc(-c3ccc(Cl)cc3)nn2c(C)c1CCC(=O)O | i | 43.9 | i | i
CCSc1nc2c(c(=O)[nH]c(=O)n2C)n1CCCc1ccccc1 | i | i | i | i
O=C(Cn1c(=O)n(Cc2ccco2)c(=O)c2oc3ccccc3c21)Nc1ccc(F)cc1 | i | i | i | i
CC1CCCN(c2ncnc3ccc([N+](=O)[O-])cc23)C1 (configuration not stated) | i | 35.1 | i | i
COc1cc(S(=O)(=O)Nc2cc(OC)c(Cl)cc2OC)ccc1Cl | i | 50 | i | i
SMILES | MITF primary | TEAD-YAP block | GPR151 ag | FBW7 act
O=C(N/N=C/c1c[nH]c2ccccc12)C1(O)c2ccccc2-c2ccccc21 | i | i | i | i
Cc1cc(/C=C2\Sc3ccccc3N2C)cc(C)[n+]1N1CCN(C)CC1 | i | 73 | i | i
CC(C)n1cnc2c(NCc3nc4ccccc4[nH]3)nc(Nc3ncccn3)nc21 | i | 65.6 | i | i
COc1cc2c(cc1OC)C(C(=O)N1CCCCC1)C1c3ccccc3CCN1C2=O (configuration not stated) | i | i | i | 1.9
COc1ccc(/C=N/NC(=O)c2cc(-c3ccc(OC)cc3)n[nH]2)cc1 | i | 33 | i | i
COc1ccc(C2(C(=O)NC(C)c3nc(-c4cccnc4)n[nH]3)CC2)cc1 (configuration not stated) | i | 51 | i | i
COc1cc(Nc2nc(Nc3cccnc3)nc3c2ncn3-c2ccsc2)cc(OC)c1OC | i | i | i | i
Clc1ccccc1-c1nc(N2CCCC2)c2ccccc2n1 | i | i | i | i
COc1cc(C(=O)Oc2ccc3c(=O)c(Oc4ccc(C(C)(C)C)cc4)coc3c2)cc(OC)c1OC | i | 79.7 | i | i
COc1ccc(N(/C=C2\Sc3ccccc3C2=O)C(=O)c2cccc(Cl)c2)cc1 | i | 51 | i | i
CCN(CC)c1cc(-c2ccccc2)nc(-c2ccccn2)n1 | i | 47 | i | i
CC(=O)c1ccc(NC(=O)c2cnn3ccccc23)cc1 | i | 91.5 | i | i

Screening data from PubChem.
